TEAD-YAP block: TEAD-YAP interaction inhibition | actives 1.4% (n = 640,000) | inhibition, % at 9.12 µM | HEK-TIYL cells, TEAD-Gal4/YAP UAS-luciferase luminescence; in the data active = inhibition above about 32%;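 also: 0% = median of test compound wells and 100% = reference inhibitor wells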
MITF inh: blocks human microphthalmia-associated transcription factor. O75030. AlphaScreen MITF homodimerization, bead proximity signal. inhibition, % at 2.6 µM. actives 0.91% (n = 650,000); in the data active = inhibition above about 50%;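 also: 0% = vehicle wells with protein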
GPR151 ag: activates the human receptor GPR151. actives 1% (n = 650,000). AID 1508602. Q8TDV0. PathHunter beta-arrestin GPR151 cells, luminescence. activation, % at 11.2 µM; in the data active = activation above about 4.9%;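 also: 0% = median of compound wells and 100% = cells with positive control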
FBW7 activator: activators of human E3 ligase FBW7; normalized activity (activation), % at 26.1 µM; AlphaScreen FBW7–phospho-cyclin E peptide binding, activator screen; actives 0.13% (n = 650,000); Q969H0; in the data active = normalized activity above about 1.9%;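 also: purified mutant Fbw7 with reduced substrate affinity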
Active calls of the source: *. A selection: hits, their analogues and other compounds. The true share with any hit is near 3.4%.

SMILES	TEAD-YAP block	MITF inh	GPR151 ag	FBW7 activator
COc1ccc([N+](=O)[O-])cc1C1NN=C(c2ccccc2)S1 (stereo not given)	-30.0	2.9	3.5	0.0
Cc1ccc(CNc2nc3ccccc3n2C)cc1	74.9*	19.4	-7.9	0.9
COc1cc(/C=N/NC(=O)c2cc(OC)c(OC)c(OC)c2)ccc1O	55.6*	0.5	1.1	0.0
Cc1cc(NCc2ccccc2)nc(Nc2ccc(-n3ccnc3)cc2)n1	35.5*	-1.9	1.2	-0.1
Cc1cc(NCc2ccccc2)nc(Nc2ccc(N3CCOCC3)cc2)n1	49.4*	14.7	-0.4	-0.2
CCOc1ccc(C2Oc3c(cc(Br)cc3OC)C=C2[N+](=O)[O-])cc1OC (stereo not given)	62.0*	22.8	-1.0	-0.1
Cc1cccc(-n2ncc3c(Nc4cccc5c4CCCC5)ncnc32)c1	41.6*	17.6	0.5	0.1
CCCC(CCC)C(=O)Nc1cccnc1	1.9	-12.0	0.3	-0.1
CC(OC(=O)c1ccco1)C(=O)NCc1ccccc1 (stereo not given)	0.6	21.5	0.0	0.0
CN(C)c1cccc(Nc2ccnc3c(-c4cccc(CO)c4)cnn23)c1	63.0*	-19.0	0.8	0.0
Cn1cc(-c2ccc3cnc(Nc4ccc(-n5cnc(N6CCCC(O)C6)n5)cc4)nc3c2)cn1 (stereo not given)	89.8*	1.6	-2.7	-0.3
CCCNc1ccc2ncc(-c3cccc(O)c3)n2n1	0.1	-15.1	-0.8	-0.1
COc1cccc(/C=N/NC(=O)c2cc(-c3cccc([N+](=O)[O-])c3)n[nH]2)c1O	71.9*	11.1	-0.4	0.0
Cc1cccnc1CCNC(=O)c1cc(COc2ccc3ncccc3c2)on1	25.9	17.7	0.8	0.2
COc1ccc(O)c(/C=N/NC(=O)c2ccncc2)c1	24.4	20.2	0.8	-0.7
CN(CCc1ccccn1)Cc1cccc([N+](=O)[O-])c1	-1.2	46.6	-1.3	0.1
COc1cccc(N2CCN(c3cc(C)nc4ncnn34)CC2)c1	13.6	0.1	-0.7	0.0
NC(=O)c1c(Cl)nsc1S(=O)(=O)Cc1ccccc1	45.5*	-1.1	-2.3	-0.1
Cc1nn(C(=O)COc2ccc(F)cc2)c(C)c1Sc1ccc(Br)cc1	7.3	18.8	-0.5	0.1
O=C(NC1CCCCCC1)c1cccc(N2CCCC2=O)c1	61.3*	-11.5	-1.4	0.1
COc1cc(/C=C(\C#N)C(=O)c2ccc(O)c(O)c2)cc(I)c1O	-1.3	84.9*	-0.6	-0.2
CCOC(=O)C1=C(C)NC2=C(C(=O)CCC2)C1c1coc2ccc(Cl)cc2c1=O (stereo not given)	24.3	14.2	-0.5	2.3*
COc1ccccc1C(=O)N1CCN(c2cccc(C)c2C)CC1	47.1*	-4.0	-0.4	0.1
O=C(NC(c1ccccc1)c1ccccn1)c1ccc([N+](=O)[O-])cc1 (stereo not given)	3.8	4.7	1.0	0.0
COc1cccc(-n2c(C)cc(/C=C3/C(=N)N4OC(C)=CC4=NC3=O)c2C)c1	56.8*	1.8	-1.0	0.0
SMILES	TEAD-YAP block	MITF inh	GPR151 ag	FBW7 activator
O=c1c2cn[nH]c2[nH]c(=S)n1-c1ccc(F)c(Cl)c1	-2.7	-5.5	-0.6	-0.2
CC1CCc2c(sc(NC(=O)c3ccccc3F)c2C(=O)N2CCCCCC2)C1 (stereo not given)	-3.1	1.5	-0.5	-0.1
CCCNc1ccnc2c(-c3cccc(/C=C/C(=O)O)c3)cnn12	63.9*	-18.9	-1.0	-0.2
Cc1cc(C)n(CCCNCC(O)COCc2ccccc2)n1 (stereo not given)	4.6	37.8	0.4	-0.2
CC1(C)Cc2c(sc(NC(=O)c3ccccc3)c2C(N)=S)CO1	-63.8	-4.0	-0.8	-0.1
O=C(Nc1ccccc1C(F)(F)F)N1CCN(Cc2ccco2)CC1	-3.1	-12.3	-1.1	-0.2
CC[n+]1c(/C=C/c2ccc(N(C)C)cc2)sc2cc(C)ccc21	88.5*	23.3	-1.0	-0.3
CCCCCC(=O)Oc1ccc(-c2cnc3ccccc3n2)cc1	6.6	15.1	-0.9	0.8
OCCC1CCCCN1c1ccnc2c(-c3cc4ccccc4o3)cnn12 (stereo not given)	66.8*	-11.3	0.1	0.4
CCC(=O)NC(c1ccc(N(C)C)cc1)c1ccc2cccnc2c1O (stereo not given)	68.6*	35.0	-0.2	-2.0
O=C1c2cc(OCCN3CCOCC3)ccc2-c2ccc(OCCN3CCOCC3)cc21	-5.2	5.5	0.6	-0.1
CCOC(=O)c1c(-c2ccc(OC)cc2)csc1NC(=O)CCCC(=O)O	7.1	-4.8	-0.4	0.1
CC(C)c1ccc2oc(-c3ccc(Cl)c(NC(=O)Cc4ccccc4)c3)nc2c1	60.9*	-4.3	0.2	0.0
CCOC(=O)c1ccc(N2NC(=O)/C(=C/c3ccc([N+](=O)[O-])o3)C2=O)cc1	15.6	65.5*	0.1	-0.3
O=C(CCC(=O)N1CCCc2ccccc21)N1CCCc2ccccc21	8.2	14.5	-1.7	0.0
COc1ccc(C2CC(=O)C3=C(C2)NC(C)=C(C(=O)OC(C)C)C3c2ccccc2OC)cc1OC (stereo not given)	0.5	14.2	-1.0	0.6
CN(C)CCNc1ccnc2c(-c3cccc(C(N)=O)c3)cnn12	57.2*	3.2	-0.5	0.1
COc1ccc(NC2CC(=O)N(c3ccc(OC)cc3)C2=O)cc1 (stereo not given)	0.3	-4.8	-1.9	-0.2
CN(C)CC(=O)Nc1cccc(CN(C(=O)c2nc3ccc(-c4cn[nH]c4)cc3s2)C2CC2)c1	-0.1	-4.2	-0.2	-0.7
Cc1cccnc1NC(=S)NC(=O)c1ccccc1Br	-42.8	10.0	0.4	0.5
COc1ccc(CC(=O)Nc2nc3c(s2)C(=O)CC(C)(C)C3)cc1	1.2	-5.1	0.2	0.0
CSc1ccccc1NC(=O)c1nc2nc(C)cc(C)n2n1	-24.7	2.2	0.5	0.4
Cc1ccc(NCc2nc3ccccc3n2C)cc1	34.7*	23.4	-4.9	0.5
CCC(C)N1C(=O)/C(=C/c2c(NCc3ccco3)nc3ccccn3c2=O)SC1=S (stereo not given)	43.3*	2.2	0.9	0.1
CC(C)C(=O)NC(c1ccc(N(C)C)cc1)c1ccc2cccnc2c1O (stereo not given)	83.5*	30.8	-0.3	-1.9
SMILES	TEAD-YAP block	MITF inh	GPR151 ag	FBW7 activator
COc1ccc([C@@H]2CCN(C(=O)Cc3cc(OC)ccc3OC)C[C@H]2O)cc1	1.1	-22.0	-0.9	0.0
COc1ccc(CCNc2cc(N3CCC(N4CCOCC4)CC3)ncn2)cc1	-19.9	0.9	2.2	0.5
CCn1nc(C)cc1C(=O)N(CC1CCCO1)c1nc2cc(C)cc(C)c2s1 (stereo not given)	41.1*	14.3	-1.7	0.2
N/C(=N\OC(=O)c1ccc(F)cc1)c1ccccn1	55.7*	5.0	-8.1	-0.1
O=Cc1ccccc1OCC(=O)Nc1ccccc1	32.5*	14.8	-3.1	1.0
C=CCOC(=O)C1=C(C)N=c2s/c(=C3/C(=O)N(CC)c4ccccc43)c(=O)n2C1c1ccccc1 (stereo not given)	-3.0	-0.5	0.2	0.2
O=C(c1ccccc1)N1CCN(CC2CC=CCC2)CC1 (stereo not given)	-4.3	41.0	-0.9	-0.1
CCC(CO)Nc1ccc2ncc(-c3ccccc3F)n2n1 (stereo not given)	41.5*	2.4	-1.2	0.6

Assay outcomes: PubChem BioAssay, The Scripps Research Institute Molecular Screening Center
